According to PubChem BioAssay (NCATS):
Records with an inconclusive call do not appear. Values without a mark were called inactive. Calls come from the whole dose curve; as a rule, active = well fitted inhibition curve with a large enough effect; inconclusive = small, poorly fitted or top-dose-only effect; inactive = flat fitted curve, though single readings scatter.

System: astro (control astrocytes)
Experiment: Drug repurposing screens with cells derived from glioblastoma tumor samples (AID 1345199); note: nearly all actives have a fitted effect of over 40% in size
Conditions: viability, ATP luminescence, 48 h; series mostly up to 45.9 µM; activity, negative = cell killing: at the top concentration
Outline: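 Primary testing used CD133+ neurospheres from four GBM patients, seven concentrations, 48 h exposure and ATP-based viability; confirmation added three slower-growing patient lines.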
% is set by controls: 0 for no effect and ±100 for the full control effect.

Compound | activity, negative = cell killing
C=CCSSSCC=C | -22.8%
CC[C@H]1OC(=O)[C@H](C)[C@@H](O[C@H]2C[C@@](C)(OC)[C@@H](O)[C@H](C)O2)[C@H](C)[C@@H](O[C@@H]2O[C@H](C)C[C@H](N(C)C)[C@H]2O)[C@](C)(O)C[C@@H](C)/C(=N\OCOCCOC)[C@H](C)[C@@H](O)[C@]1(C)O | -4.1% [at 21.2 µM]
CCOC(=O)O[C@]1(C(=O)COC(=O)CC)CC[C@H]2[C@@H]3CCC4=CC(=O)C=C[C@]4(C)[C@H]3[C@@H](O)C[C@@]21C | -7.16% [at 21.2 µM]
C[C@H](CCC(=O)O)[C@H]1CC[C@H]2[C@@H]3[C@H](O)C[C@@H]4C[C@H](O)CC[C@]4(C)[C@H]3CC[C@]12C | -1.02% [at 21.2 µM]
Cc1ccccc1OCC(O)CNCCOc1ccc(C(N)=O)cc1 (stereo unspecified) | -23.8%
NCc1ccccc1CC(=O)N[C@@H]1C(=O)N2C(C(=O)O)=C(CSc3nnnn3CC(=O)O)CS[C@H]12 | -22.4% [at 21.2 µM]
